Bioassay records as filed in PubChem BioAssay.
An excerpt weighted towards active compounds, which were near 4.5% of everything screened.
Caspase-7 inhib: qHTS Assay for Allosteric/Competitive Inhibitors of Caspase-7; Potency, µM (titrated, usually from 57.5 µM), hits mostly inhibitors; 0.02% of 75,000 active; recombinant caspase-7, Ac-DEVD-AFC fluorescence rate; AID 889, 2007; active = well fitted inhibition curve with a large enough effect in the main read-out, with a control signal flat, not every such curve was filed as active; inconclusive = small, poorly fitted or top-dose-only effect, or a change in a side signal
TSHR agonist: qHTS Assay for Agonists of the Thyroid Stimulating Hormone Receptor; Thyrotropin receptor (Homo sapiens), P16473; HEK293-CNG-TSHR cells (CNG channel as cAMP sensor), membrane potential dye, cAMP; Potency, µM (titrated, usually from 57.1 µM), most hits filed as activators; 0.48% of 73,000 active; AID 926, 2007; active = well fitted activation curve with a large enough effect in the main read-out, with a control signal flat, not every such curve was filed as active; inconclusive = small, poorly fitted or top-dose-only effect, or a change in a side signal; inactive = no such curve, though single readings can be large or run the other way; reference of the percent scale not stated here;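 also: the control signal comes from parental cells without the receptor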
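HEK 293 cells stably expressing TSHR and a modified CNG channel, with CNG-only parental cells as counterscreen, were preloaded 60 min at room temperature with membrane potential dye containing 100 uM RO 20-1724. Compound exposure was 30 min, and depolarization was read as fluorescence at 590 nm.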
ERK AVP inh: qHTS Assay for Inhibitors of the ERK Signaling Pathway using a Homogeneous Screening Assay | HEK293-V1b, vasopressin-stimulated pERK AlphaScreen | Potency, µM (titrated, usually from 57.5 µM), hits mostly inhibitors | 0.99% of 72,000 active | AID 995, 2007; also: nearly all actives have a fitted effect of over 55% in size
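Phosphorylated ERK1/2 detected via AlphaScreen bead proximity in lysates of V1b-expressing HEK293 cells given 25 nM vasopressin for 5 min after 30 min compound exposure (37 °C). AC50 from Hill equation; basal DMSO 0%, vasopressin 100%.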
HEK293 cAMP ctrl: qHTS Assay for Agonists of the Thyroid Stimulating Hormone Receptor: Activators of Intracellular cAMP Concentrations in Parental HEK 293 | Potency, µM (doses to about 57.1 µM), most hits filed as activators | 2.5% of 73,000 active | parental HEK293 CNG cAMP sensor, membrane potential fluorescence; also: nearly all actives have a fitted effect of over 55% in size
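Counterscreen for endogenous-receptor signalling: CNG-channel HEK 293 cells report cAMP rise by membrane depolarization. After 60 min dye equilibration with 100 uM RO 20-1724, compounds incubated 30 min before bottom-read fluorescence at 590 nm.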
GBA activity: Glucocerebrosidase; purified enzyme, resorufin glucoside fluorescence (screen aimed at inhibitors), 20 min; Potency, µM; 1.1% of 48,000 active; AID 360, 2006; in the data active = potency below about 15 µM; inconclusive = mostly about 16 µM to 33 µM;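 also: the screen sought inhibitors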
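Compounds titrated against 0.2 nM normal enzyme, 30 uM resorufin beta-D-glucopyranoside substrate, citrate/phosphate buffer with taurocholate and tween-20, pH 5.9. Reaction ran 20 min at room temperature; fluorescence (Ex 548/Em 600) gave AC50.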
Caspase-1 inhib: qHTS Assay for Allosteric/Competitive Inhibitors of Caspase-1. P29466. Caspase-1 enzyme, Ac-WEHD-AFC fluorogenic rate. Potency, µM (top dose mostly 57.5 µM), usual class: inhibitors. 0.03% of 75,000 active
Target sequence (P29466 120-297 limits assumed): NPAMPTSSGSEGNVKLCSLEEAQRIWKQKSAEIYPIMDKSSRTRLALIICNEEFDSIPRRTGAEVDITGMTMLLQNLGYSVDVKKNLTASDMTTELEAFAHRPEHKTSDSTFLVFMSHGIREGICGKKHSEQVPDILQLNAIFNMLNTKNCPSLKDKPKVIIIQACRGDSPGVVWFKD
Target sequence (P29466 317-404 limits assumed): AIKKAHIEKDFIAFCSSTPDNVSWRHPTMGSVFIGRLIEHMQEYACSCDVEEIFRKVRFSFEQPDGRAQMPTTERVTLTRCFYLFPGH
Each line names hits and unclear results; the compound was inactive in the other large screens; ! = not active in a repeat. Unless noted, calls follow the shape of the dose curve; as a rule, active = well fitted curve in the direction sought with a large enough effect; inconclusive = small, poorly fitted or top-dose-only effect, or another doubt; inactive = no such curve, though single readings can be large; an effect the other way counts as inactive or inconclusive.

COCCNc1nc(-c2cccc(OC)c2)nc2ccccc12	none (no result: TSHR agonist, GBA activity)
COC(=O)[C@H](C)NC(=O)[C@@H](C)CO	none (no result: GBA activity)
COc1cc2c(cc1OC)[C@@H]1C(=O)c3ccc4c(c3O[C@@H]1CO2)C=CC(C)(C)O4	TSHR agonist inconclusive, HEK293 cAMP ctrl 20µM (no result: GBA activity)
COc1ccccc1Nc1nc(N)nc(CN2CCN(c3ccccc3F)CC2)n1	GBA activity 2.4
C[N+](C)(C)c1ccc([C@H](N)C(=O)O)cc1	none (no result: GBA activity)
CCC1(C)Cc2ccccc2/C(=C/C(=O)N2CCCCC2)N1 (stereo not given)	TSHR agonist inconclusive, HEK293 cAMP ctrl 16µM
CCCCC[C@H](CC(=O)NO)C(=O)N[C@@H](C(=O)N1CCC[C@H]1CO)C(C)C	none (no result: GBA activity)
Cc1ccc(S(=O)(=O)N2CCCCC2C(=O)NCc2ccco2)cc1 (stereo not given)	TSHR agonist 16µM
C1CCN(c2nc3nonc3nc2N2CCCCC2)CC1	TSHR agonist inconclusive, HEK293 cAMP ctrl inconclusive (no result: GBA activity)
Fc1cc(Br)ccc1Nc1nc2ccccc2n2nnnc12	TSHR agonist inconclusive, HEK293 cAMP ctrl inconclusive (no result: GBA activity)
Cn1cccc1C(=O)N1CCC2(CCCN(c3ncccn3)C2)CC1	none (no result: GBA activity)
N#Cc1cc2cc3c(cc2nc1SCC(=O)OC1CCCCC1)OCO3	TSHR agonist inconclusive, HEK293 cAMP ctrl 16µM
CNC[C@H](O)c1ccc(O)c(O)c1	ERK AVP inh inconclusive (no result: TSHR agonist, HEK293 cAMP ctrl, GBA activity)
O=c1ccc2cc3ccoc3cc2o1	none (no result: GBA activity)
Clc1ccccc1C(c1ccccc1)(c1ccccc1)n1ccnc1	TSHR agonist 40µM!, ERK AVP inh 25µM! (no result: GBA activity)
O=C1c2ccccc2NC2CCCCCN12 (stereo not given)	none
CC(C)c1cccc2nc3c(c([Si](C)(C)C(C)(C)C)c12)Cn1c-3cccc1=O	Caspase-7 inhib inconclusive (no result: GBA activity, Caspase-1 inhib)
COc1cc(NC(=O)Cc2ccc(Cl)cc2)ccc1NC(=O)c1ccco1	none
COCCn1c(=O)c(-c2ccccc2)nc2cnc(OC)nc21	none (no result: GBA activity)
Cc1cc(C)c(S(=O)(=O)Nc2ccccc2C(F)(F)F)c(C)c1	TSHR agonist inconclusive, HEK293 cAMP ctrl 40µM (no result: GBA activity)
O=C(O)c1ccc(Cl)c(S(=O)(=O)Nc2ccccc2)c1	none (no result: ERK AVP inh, GBA activity)
Cc1nnc(NC(=O)c2sc3ccccc3c2Cl)s1	GBA activity 15
C=CCc1cccc(C2C(C)CCC3C(=O)N4C(CCC(C)C4c4cccc(CC=C)c4)C(=O)N32)c1 (stereo not given)	none (no result: GBA activity)
CCC(=O)N(Cc1cc2cc(OC)ccc2[nH]c1=O)c1ccc(C)cc1C	TSHR agonist inconclusive, ERK AVP inh inconclusive, HEK293 cAMP ctrl 32µM
COc1ccccc1OCC(=O)N1CCN(c2ccccc2OC)CC1	TSHR agonist inconclusive, HEK293 cAMP ctrl inconclusive (no result: ERK AVP inh, GBA activity)
Cn1cccc1C(=O)N1CCC2(CCN(C(=O)Nc3ccccc3)CC2)CC1	none (no result: GBA activity)
Nc1ncnc2c1ncn2[C@@H]1CCCO1	none (no result: GBA activity)
CCCC[C@@H]1C[C@H]1C(NC(=O)c1ccccc1)c1ccc(C(=O)OC)cc1 (stereo not given in full)	TSHR agonist inconclusive, HEK293 cAMP ctrl 16µM (no result: GBA activity)
CN(C)c1ccc(NC(=S)c2ccccn2)cc1	ERK AVP inh 16µM (no result: GBA activity)
